This is a sample that favours compounds with a hit; in the whole collection about 0.51% have one here.
phage Ecoli inh = E. coli growth loss with phage present | growth absorbance | inhibition, % at 11.9 µM | hit rate 0.26% among 360,000 | AID 651602; in the data active = inhibition above about 11%
AddAB inh = less growth of phage-infected E. coli with AddAB. E. coli expressing H. pylori AddAB, absorbance growth. inhibition, % at 11.9 µM. hit rate 0.29% among 330,000. AID 435030; in the data active = inhibition above about 12%;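 also: 0% = vehicle wells of infected cells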
E coli growth-1 = E. coli growth inhibition; OD600 absorbance (no concentration beside the values); hit rate 0.21% among 330,000; Escherichia coli growth, OD600, 23 h; active compounds read low;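 active = OD600 absorbance below the run mean of sample wells minus 3.6 SD, in any replicate, cut at about 0.56 in these data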
E coli growth-2 = bacterial growth inhibition, counter-screen for AddAB inhibitors. E. coli V3065 growth, OD600 absorbance, 18 h. inhibition, % at 11.9 µM. hit rate 0.27% among 330,000. AID 449728;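 active = inhibition above the campaign's mean inhibition across all tested compounds plus 3 SD, cut at about 9.9% in these data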;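 also: uninfected addAB+ strain grown without phage in ampicillin broth; 0% = DMSO wells and 100% = ciprofloxacin 0.95 µg/ml wells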
Tat transport = E. coli Tat transport inhibition; E. coli MC4100 TorA-mCherry Tat export, fluorescence; inhibition, % at 10 µM; hit rate 0.036% among 340,000; AID 488895;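 active = mean replicate inhibition at least 50% and at least half of replicates individually reaching 50%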;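 also: exported cargo escapes ClpAP degradation while cytoplasmic cargo is degraded and loses fluorescence; 0% = median of neutral control wells and 100% = median of NaSCN control wells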
AddAB conf = growth loss of T4-infected E. coli expressing H. pylori AddAB, confirmed. shares compounds with AddAB inh. AID 488942. inhibition, % at 11.9 µM. hit rate 64% among 880. E. coli V3065 expressing H. pylori AddAB, T4 phage, OD; T4 phage with gene 2 nonsense mutations;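 active = mean inhibition above a set limit taken from the earlier primary screen, cut at about 13% in these data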;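 also: higher means less bacterial growth since AddAB block lets phage replicate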
RecBCD counter = AddAB counter-screen: growth loss of RecBCD+ E. coli infected with mutant T4 phage; shares compounds with AddAB inh; E. coli V66 + mutant T4 phage, OD growth; inhibition, % at 11.9 µM; hit rate 73% among 880;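 active = mean inhibition above the mean of solvent-only control wells plus 3 SD, cut at about 4% in these data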;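 also: optical density read after an 18 h incubation at 37 °C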
bact viab count = counter-screen: bacterial growth inhibition | shares compounds with AddAB inh | bacterial viability, absorbance (AddAB counterscreen) | inhibition, % at 11.9 µM | hit rate 35% among 880 | AID 488956; in the data active = inhibition above about 25%
RecBCD conf = confirmation: growth loss of phage-infected RecBCD+ E. coli (RecBCD inhibitor screen); inhibition, % at 11.9 µM; E. coli V66 + T4 2- phage, growth OD; hit rate 45% among 890; shares compounds with phage Ecoli inh;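 active = mean inhibition over triplicates exceeding the hit threshold derived in the original primary screen, cut at about 11% in these data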
Ecoli viability = inhibits E. coli viability, flagging RecBCD hits as nonselective; shares compounds with phage Ecoli inh; inhibition, % at 11.9 µM; AID 651983; hit rate 29% among 890; absorbance (OD) growth; in the data active = inhibition above about 20%;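 also: E. coli strain V66 grown with compound alone and no phage infection; 0% = bacteria with DMSO vehicle only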
AddAB phage OD = growth loss of phage-infected AddAB E. coli, RecBCD counter-screen; shares compounds with phage Ecoli inh; hit rate 45% among 890; inhibition, % at 11.9 µM; AID 651984; E. coli expressing H. pylori AddAB + T4 phage, OD growth; gene 2 mutant T4, recBCD-deleted host;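 active = mean inhibition above the solvent-only control wells' mean plus 3 SD, cut at about 22% in these data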;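 also: higher means less bacterial growth from phage killing when AddAB is blocked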
The depositor's hits bear a star.

Screening O=C(CSc1nc2ccccc2[nH]1)Nc1ccc(N2CCOCC2)cc1 returned phage Ecoli inh 13*, AddAB inh 25*, E coli growth-1 0.6, E coli growth-2 14*, Tat transport -16, AddAB conf 13*, RecBCD counter 17*, bact viab count 15, RecBCD conf 8, Ecoli viability 12 and AddAB phage OD 13.
Screening COc1cccc(/C=C2/SC(=S)N(CC(=O)NNC(=O)c3ccccc3O)C2=O)c1 returned phage Ecoli inh 14*, AddAB inh 13*, E coli growth-1 0.65, E coli growth-2 7, Tat transport 9, AddAB conf 17*, RecBCD counter 14*, bact viab count 16, RecBCD conf 11*, Ecoli viability 15 and AddAB phage OD 17.
`Oc1ccccc1C(Nc1nccs1)c1ccc2cccnc2c1O` (stereo not given) gave phage Ecoli inh 12*, AddAB inh 13*, E coli growth-1 0.69, E coli growth-2 17*, Tat transport 6, AddAB conf 9, RecBCD counter 12*, bact viab count 10, RecBCD conf 8, Ecoli viability 10 and AddAB phage OD 9.
Screening CC1CCc2cc(F)cc3c(=O)c(C(=O)O)cn1c23 (stereo not given) returned phage Ecoli inh 100*, AddAB inh 100*, E coli growth-1 0.062*, E coli growth-2 100*, Tat transport 56*, AddAB conf 99*, RecBCD counter 31*, bact viab count 100*, RecBCD conf 102*, Ecoli viability 103* and AddAB phage OD 102*.
`Cc1cccc(NC(=O)COC(=O)CN2CCCCCC2=O)c1C` gave phage Ecoli inh 11*, AddAB inh 0, E coli growth-1 0.67, E coli growth-2 0, Tat transport -12, RecBCD conf 1, Ecoli viability 1 and AddAB phage OD -1.
`CC1NC(=O)N(C)C2NC(=O)N(C)C(c3ccc([N+](=O)[O-])cc3)C12` (stereo not given) gave E coli growth-1 0.71.
For CC(C)CC(CN=[N+]=[N-])N1CCN(CC(C)C)CCC1=O (stereo not given) the results were E coli growth-1 0.68.
Screening Cc1cn([C@H]2C[C@H](O)[C@@H](COS(=O)(=O)O)O2)c(=O)[nH]c1=O returned phage Ecoli inh 0, AddAB inh 1, E coli growth-2 0 and Tat transport -8.
Screening C[n+]1c2n(c3ccccc31)N=C(c1ccccc1)CS2 returned phage Ecoli inh 2, AddAB inh 1, E coli growth-1 0.66, E coli growth-2 0 and Tat transport 1.
Screening O=C(NNC(=O)C1CCN(S(=O)(=O)c2ccc(Cl)cc2)CC1)c1ccccc1O returned phage Ecoli inh 12*, AddAB inh 12*, E coli growth-2 7, Tat transport -2, AddAB conf 7, RecBCD counter 7.3*, bact viab count 8, RecBCD conf -2, Ecoli viability 1 and AddAB phage OD 4.
Screening Cc1onc(-c2ccccc2)c1C(=O)NC(=S)NNC(=O)c1ccccc1O returned phage Ecoli inh 24*, AddAB inh 24*, E coli growth-1 0.62, E coli growth-2 25*, Tat transport 2, AddAB conf 25*, RecBCD counter 24*, bact viab count 25, RecBCD conf 14*, Ecoli viability 17 and AddAB phage OD 29*.
`C(=N\Nc1nc2ccccc2s1)/c1ccccn1` gave phage Ecoli inh 21*, AddAB inh 15*, E coli growth-2 16*, AddAB conf 19*, RecBCD counter 14*, bact viab count 13, RecBCD conf 11, Ecoli viability 12 and AddAB phage OD 21.
For Cn1ccnc1SCC(=O)c1ccc(Cl)cc1 the results were phage Ecoli inh -1, AddAB inh 82*, E coli growth-1 0.68, E coli growth-2 35*, Tat transport -3, AddAB conf 0, RecBCD counter 0 and bact viab count -5.
For COc1ccc(C=NNc2nonc2N)cc1 the results were E coli growth-1 0.67.
Screening CCN1CCN(C(c2ccc(C(F)(F)F)cc2)c2ccc3cccnc3c2O)CC1 (stereo not given) returned phage Ecoli inh 21*, AddAB inh 26*, E coli growth-1 0.62, E coli growth-2 38*, Tat transport -5, AddAB conf 10, RecBCD counter 12*, bact viab count 5, RecBCD conf 5, Ecoli viability 7 and AddAB phage OD 10.
`COc1ccccc1/C=C\C=Nn1c(C2CCCCC2)n[nH]c1=S` gave E coli growth-1 0.71.
`O=C(NNC(=O)c1ccc2ccccc2c1O)c1ccccc1Cl` gave phage Ecoli inh 12*, AddAB inh 14*, E coli growth-1 0.71, E coli growth-2 15*, Tat transport -4, AddAB conf 10, RecBCD counter 10*, bact viab count 8, RecBCD conf -1, Ecoli viability 0 and AddAB phage OD 6.
For CCn1c2ccccc2c2cc(C=NNC(=O)c3cccc(C)c3)ccc21 the results were E coli growth-1 0.74.
For c1ccc(-c2cc(CSc3nc4ccccc4[nH]3)on2)cc1 the results were phage Ecoli inh 18*, AddAB inh 24*, E coli growth-1 0.7, E coli growth-2 26*, Tat transport -50, AddAB conf 23*, RecBCD counter 17*, bact viab count 14, RecBCD conf 12*, Ecoli viability 15 and AddAB phage OD 17.
COc1ccc2cc(C(=O)C3CCCN(C(=O)c4snnc4C)C3)ccc2c1 (stereo not given) was read as phage Ecoli inh -1, AddAB inh -3, E coli growth-1 0.69, E coli growth-2 -1 and Tat transport 3.
